Structures are written as SMILES. For part of these data: Results with a measured potency or affinity are listed apart.

The source of these data is ChEMBL document CHEMBL4296182, “CO-ADD screening of NIH NCI Diversity Set V”.

In one test the test system is Staphylococcus aureus. Put plainly: Antibacterial activity against Staphylococcus aureus MRSA ATCC 43300 (CO-ADD:GP_020); MIC in CAMBH media using NBS plates, by Resazurin F(560/590). The test is classed as functional. The conditions noted are these: Concentration 20 uM, ASSAY_TEST Inhibition of Bacterial Growth, detection method Resazurin, Fluorescence (ex560/em590), MEDIA CAMHB, plate type 384well, CORNING #3640, time 18 hr.

A further test has as its system Acinetobacter baumannii. Put plainly: Antibacterial activity against Acinetobacter baumannii ATCC 19606 (CO-ADD:GN_034); MIC in CAMBH media using NBS plates, by Resazurin F(560/590). The test is classed as functional. Conditions: Concentration 20 uM, ASSAY_TEST Inhibition of Bacterial Growth, detection method Resazurin, Fluorescence (ex560/em590), MEDIA CAMHB, plate type 384well, CORNING #3640, time 18 hr. For orientation: Alamar Blue is a resazurin reagent that responds to reducing activity.

The subject of the next test is Escherichia coli. Put plainly: Antibacterial activity against Escherichia coli ATCC 25922 (CO-ADD:GN_001); MIC in CAMBH media using NBS plates, by Resazurin F(560/590). The test is classed as functional. Conditions: Concentration 20 uM, ASSAY_TEST Inhibition of Bacterial Growth, detection method Resazurin, Fluorescence (ex560/em590), MEDIA CAMHB, plate type 384well, CORNING #3640, time 18 hr.

A further test deals with Klebsiella pneumoniae. The conditions noted are these: Concentration 20 uM; ASSAY_TEST Inhibition of Bacterial Growth; detection method Absorption (OD600); MEDIA CAMHB; plate type 384well; NBS; CORNING #3640; time 18 hr.
In another test the test system is Candida albicans. Conditions: 20 µM.
A further test concerns Cryptococcus neoformans. Conditions: Concentration 20 uM; ASSAY_TEST Inhibition of Fungal Growth; detection method Resazurin; Absorption (OD600-OD570); plate type 384well; NBS; CORNING #3640.

For `COc1cc(C(=O)c2cocc2C(=O)c2ccc3c(c2)OCO3)cc(OC)c1OC`, the Inhibition in the test on Staphylococcus aureus is 27.15%; in the test on Acinetobacter baumannii, -6.33%; in the test with Escherichia coli, 12.62%; in the test with Klebsiella pneumoniae, 6.01%; in the test with Candida albicans, 3.29%; with Cryptococcus neoformans, 14.1%.
With `C=C(C)c1nc(Oc2ccccc2)nc(Oc2ccccc2)n1`, the Inhibition with Staphylococcus aureus is 19.07%; in the test with Acinetobacter baumannii, 6.26%; in the test with Escherichia coli it was 6.34%; in the test with Klebsiella pneumoniae, 11.06%; with Candida albicans, 0.6%; in the test on Cryptococcus neoformans it was -9.97%.
As for `Cc1ccc(/N=N/c2c(N)nn(-c3ccccc3)c2N)cc1`, the Inhibition is 4.28% in the test with Staphylococcus aureus; -1.05% in the test with Acinetobacter baumannii; 11.08% in the test with Escherichia coli; 11.62% with Klebsiella pneumoniae; 9.14% in the test on Candida albicans; -17.06% in the test on Cryptococcus neoformans.
`CC1OC1c1ccc(-c2ccc(C3OC3C)cc2)cc1` (stereo not given): the Inhibition in the test on Staphylococcus aureus is 3.27%; in the test on Acinetobacter baumannii, -0.69%; with Escherichia coli, 9.33%; in the test on Klebsiella pneumoniae, 23.63%; in the test on Candida albicans, 7.55%; with Cryptococcus neoformans it was -6.65%.
Turning to `C=CCN(CC=C)C(=O)Nc1cc(OC)ccc1OC`, the Inhibition is -0.3% with Staphylococcus aureus; -10.17% with Acinetobacter baumannii; 5.84% in the test on Escherichia coli; 8.16% in the test with Klebsiella pneumoniae; 3.21% with Candida albicans; -3.48% in the test with Cryptococcus neoformans.
For the molecule `CCOc1ccc2sc(NS(=O)(=O)c3ccc(N)cc3)nc2c1`, the Inhibition in the test on Staphylococcus aureus was -6.39%; in the test on Acinetobacter baumannii, -10.5%; in the test on Escherichia coli, 7.14%; in the test on Klebsiella pneumoniae, 12.93%; in the test on Candida albicans, 4%; with Cryptococcus neoformans, -12.92%.
For the molecule `O=C1NC(=O)C2(CCc3ccccc32)N1` (stereo not given), the Inhibition in the test on Staphylococcus aureus is -0.71%; with Acinetobacter baumannii, -7.84%; with Escherichia coli it was 5.32%; in the test on Klebsiella pneumoniae, 9.04%; in the test on Candida albicans, 4.28%; in the test with Cryptococcus neoformans, 0.2%.
Consider `CCOC(=O)C1=C(N)N=C(N)C1=Nc1ccc(OC)cc1`, for which the Inhibition with Staphylococcus aureus was 10.45%; with Acinetobacter baumannii, -11.35%; with Escherichia coli it was 6.73%; in the test with Klebsiella pneumoniae, 4.94%; with Candida albicans it was -1.95%; in the test on Cryptococcus neoformans it was -7.84%.
`NC(=O)c1ncn2c(=O)n(CCCl)nnc12` [MITOZOLOMIDE]: the Inhibition with Staphylococcus aureus is -4.1%; in the test on Acinetobacter baumannii it was 10.43%; in the test with Escherichia coli, 3.54%; in the test with Klebsiella pneumoniae, 6.17%; with Candida albicans it was 2.26%; in the test on Cryptococcus neoformans it was -10.87%.
Turning to `Sc1nc2ccccc2c2ccccc12`, the Inhibition with Staphylococcus aureus was -5.22%; with Acinetobacter baumannii, -10.6%; in the test on Escherichia coli, 1.21%; in the test with Klebsiella pneumoniae, 0.71%; in the test on Candida albicans it was 24.1%; in the test on Cryptococcus neoformans, 19.7%.
For the molecule `Cc1cc(=O)[nH]/c(=N/N=C2/CCCCC2C)[nH]1` (stereo not given), the Inhibition is 22.54% in the test with Staphylococcus aureus; -10.76% in the test with Acinetobacter baumannii; 10% in the test on Escherichia coli; 5.45% in the test on Klebsiella pneumoniae; -3.38% in the test with Candida albicans; -9.25% in the test on Cryptococcus neoformans.
With `CCC12CCCN3CCc4c(n(c5ccccc45)C(O)(C(=O)OC)C1)C32` (stereo not given), the Inhibition worked out at 7.39% with Staphylococcus aureus; 9.61% with Acinetobacter baumannii; 2.09% with Escherichia coli; 11.45% in the test on Klebsiella pneumoniae; 0.39% in the test on Candida albicans; 5.96% with Cryptococcus neoformans.
As for `NNC(=O)Cc1cc(O)[nH]n1`, the Inhibition in the test with Staphylococcus aureus was 0.66%; in the test on Acinetobacter baumannii, -1.89%; in the test on Escherichia coli it was 4.91%; in the test on Klebsiella pneumoniae it was -1.33%; in the test with Candida albicans, 1.93%; in the test with Cryptococcus neoformans, -9.5%.
For `O=[N+]([O-])c1ccc(Sc2ncccn2)c([N+](=O)[O-])c1`, the Inhibition in the test with Staphylococcus aureus was -0.05%; in the test on Acinetobacter baumannii it was -11.01%; in the test on Escherichia coli it was 5.58%; in the test with Klebsiella pneumoniae it was 8.38%; in the test with Candida albicans it was 12.9%; with Cryptococcus neoformans, -3.06%.
On to `Nc1cc(O)nc2ncnn12`, for which the Inhibition in the test with Staphylococcus aureus is 9.25%; with Acinetobacter baumannii it was -2.47%; in the test on Escherichia coli, 7.96%; in the test on Klebsiella pneumoniae it was 6.69%; with Candida albicans, -0.84%; with Cryptococcus neoformans, -4.53%.
Consider `Cc1ccc(NC(=O)Nc2cccnc2)cc1NC(=O)Nc1cccnc1`, for which the Inhibition in the test with Staphylococcus aureus was 4.86%; in the test on Acinetobacter baumannii it was 3.3%; with Escherichia coli, 5.1%; in the test on Klebsiella pneumoniae, 8.48%; with Candida albicans it was -3.78%; with Cryptococcus neoformans it was -10.14%.
`C1=CC2(C=C1)OC21CCC2(C=CC3(C2)OC3C2CCCCC2)CC1` (stereo not given): the Inhibition in the test with Staphylococcus aureus is -4.93%; in the test on Acinetobacter baumannii, 2.41%; in the test with Escherichia coli it was 4.97%; in the test with Klebsiella pneumoniae, -0.69%; in the test with Candida albicans, 1.23%; with Cryptococcus neoformans, -15.19%.
As for `Oc1cc(-n2cccn2)c(O)cc1-n1cccn1`, the Inhibition in the test with Staphylococcus aureus was 6.47%; with Acinetobacter baumannii, 8.87%; in the test on Escherichia coli it was -3.84%; with Klebsiella pneumoniae, 16.86%; in the test on Candida albicans it was 25.5%; with Cryptococcus neoformans it was -4.6%.
On to `COc1ccc(C(=S)N2CCN(c3ccccc3Cl)CC2)cc1OC`, for which the Inhibition is 21.01% in the test with Staphylococcus aureus; 9.29% with Acinetobacter baumannii; 8.55% with Escherichia coli; 6.8% with Klebsiella pneumoniae; 6.76% with Candida albicans; -9.03% in the test with Cryptococcus neoformans.
Turning to `CC(C)NCC1CCc2cc(CO)c([N+](=O)[O-])cc2N1` (stereo not given) [OXAMNIQUINE], the Inhibition was 9.47% with Staphylococcus aureus; -13.41% with Acinetobacter baumannii; 4.95% in the test with Escherichia coli; 3.1% in the test on Klebsiella pneumoniae; 2.55% in the test on Candida albicans; -8.23% with Cryptococcus neoformans.
For the molecule `OCCCCc1nccc2c1[nH]c1ccccc12`, the Inhibition is -6.35% in the test with Staphylococcus aureus; -7.04% in the test on Acinetobacter baumannii; -1.94% with Escherichia coli; -0.62% with Klebsiella pneumoniae; 2.78% in the test on Candida albicans; -8.33% with Cryptococcus neoformans.
For the molecule `CCn1c2ccccc2nc2cc3c(cc21)c(Cl)c(=O)c1ccccc13`, the Inhibition in the test with Staphylococcus aureus was 25.73%; in the test with Acinetobacter baumannii, 12.51%; in the test with Escherichia coli it was 3.84%; in the test with Klebsiella pneumoniae, 12.19%; in the test on Candida albicans it was -1.37%; in the test on Cryptococcus neoformans, -5.64%.
With `CC(=O)Nc1ccc(Cc2nc3c(=O)n(C)c(=O)n(C)c3[nH]2)cc1`, the Inhibition was 10.98% in the test on Staphylococcus aureus; -13.87% in the test with Acinetobacter baumannii; 3.26% with Escherichia coli; 6.41% with Klebsiella pneumoniae; 3.5% in the test on Candida albicans; -7.42% in the test with Cryptococcus neoformans.
On to `Nc1nc(N)c(/N=N/c2ccc(C(=O)O)cc2)c(N)n1`, for which the Inhibition in the test with Staphylococcus aureus is 20.24%; with Acinetobacter baumannii it was -14.9%; in the test with Escherichia coli it was 9.92%; with Klebsiella pneumoniae, 6.15%; in the test with Candida albicans it was 7.35%; in the test with Cryptococcus neoformans it was -10.91%.
Turning to `Cc1cc(NC(=O)c2ccccc2)c(Cl)cc1N`, the Inhibition was 13.14% in the test on Staphylococcus aureus; 13.32% with Acinetobacter baumannii; 3.07% with Escherichia coli; 14.81% in the test on Klebsiella pneumoniae; 3.76% in the test on Candida albicans; -3.43% with Cryptococcus neoformans.

The term Inhibition denotes the relative decrease from the control value, in per cent.
